# What was measured:
# Assay in all cases: DAPPL (digital affinity profiling via proximity ligation, sequencing); 10 mM Tris-HCl pH 7.5, 50 mM NaCl, 1 mM DTT, 4% glycerol, room temperature, 30 min; GST-TFs on glutathione beads, 16-mer random dsDNA library, 0.1% formaldehyde crosslink after washing; high values mean tight binding
# FEV = target: T1, FEV (Homo sapiens, UniProt Q99581 1-238); conditions: protein: recombinant; tags: N-terminal GST; dsDNA, one strand shown
# T1 sequence: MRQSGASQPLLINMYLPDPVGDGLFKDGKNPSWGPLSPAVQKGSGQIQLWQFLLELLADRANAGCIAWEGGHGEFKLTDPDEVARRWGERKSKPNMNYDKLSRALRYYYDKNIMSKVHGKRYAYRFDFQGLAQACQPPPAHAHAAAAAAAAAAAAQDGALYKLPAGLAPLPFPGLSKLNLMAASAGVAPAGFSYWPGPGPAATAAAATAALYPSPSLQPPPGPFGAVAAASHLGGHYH
# Summary of the method: (§1)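 The binding signal reported is, for every hexamer, its read frequency for a factor over its read frequency for the tag-only sample. Reads came from pools of yeast-expressed, GST-fused human transcription factors on glutathione beads, barcoded with DNA and mixed with that sample, which were incubated with 200 nmole of a random double-stranded 16-mer DNA library in Tris/NaCl/DTT/glycerol buffer at room temperature for 30 min. After washing, the pools were crosslinked with 0.1% formaldehyde, proximity-ligated with BsaI/T4 ligase for 1 h at 37 °C, PCR-amplified and sequenced on an Illumina NextSeq500.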
# ETV5 = ETV5 (Homo sapiens, UniProt P41161 1-510); conditions: protein: recombinant; tags: N-terminal GST; dsDNA, one strand shown
# Summary of the method: as §1
# HSF1 = HSF1 (Homo sapiens, UniProt Q00613 1-529); conditions: protein: recombinant; tags: N-terminal GST; chain copies: 3; dsDNA, one strand shown
# Summary of the method: as §1
# SPIC = target: T2, SPIC (Homo sapiens, UniProt Q8N5J4 1-248); conditions: protein: recombinant; tags: N-terminal GST; dsDNA, one strand shown
# T2 sequence: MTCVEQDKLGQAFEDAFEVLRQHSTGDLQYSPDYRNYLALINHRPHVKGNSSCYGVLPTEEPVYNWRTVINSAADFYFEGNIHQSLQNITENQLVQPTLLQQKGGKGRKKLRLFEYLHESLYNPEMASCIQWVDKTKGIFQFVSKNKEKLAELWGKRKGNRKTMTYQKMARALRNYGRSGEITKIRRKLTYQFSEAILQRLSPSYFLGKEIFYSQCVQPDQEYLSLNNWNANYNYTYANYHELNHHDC
# Summary of the method: as §1
# ELF4 = ELF4 (Homo sapiens, UniProt Q99607 1-663); conditions: protein: recombinant; tags: N-terminal GST; dsDNA, one strand shown
# Summary of the method: as §1
# ELK4 = target: T3, ELK4 (Homo sapiens, UniProt P28324-2 1-405); conditions: protein: recombinant; tags: N-terminal GST; dsDNA, one strand shown
# T3 sequence: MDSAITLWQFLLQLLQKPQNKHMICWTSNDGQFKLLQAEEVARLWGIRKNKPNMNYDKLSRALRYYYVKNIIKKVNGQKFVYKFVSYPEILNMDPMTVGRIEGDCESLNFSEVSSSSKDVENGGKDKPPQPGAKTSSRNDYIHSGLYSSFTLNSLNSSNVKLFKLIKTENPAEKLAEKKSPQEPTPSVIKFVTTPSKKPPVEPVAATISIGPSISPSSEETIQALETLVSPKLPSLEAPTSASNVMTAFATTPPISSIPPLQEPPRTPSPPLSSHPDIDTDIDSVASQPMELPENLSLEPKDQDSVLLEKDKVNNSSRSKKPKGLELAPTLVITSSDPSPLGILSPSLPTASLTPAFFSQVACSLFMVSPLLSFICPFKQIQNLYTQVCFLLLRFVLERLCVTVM
# Summary of the method: as §1
# ETV2 = target: T4, ETV2 (Homo sapiens, UniProt O00321 1-342); conditions: protein: recombinant; tags: N-terminal GST; dsDNA, one strand shown
# T4 sequence: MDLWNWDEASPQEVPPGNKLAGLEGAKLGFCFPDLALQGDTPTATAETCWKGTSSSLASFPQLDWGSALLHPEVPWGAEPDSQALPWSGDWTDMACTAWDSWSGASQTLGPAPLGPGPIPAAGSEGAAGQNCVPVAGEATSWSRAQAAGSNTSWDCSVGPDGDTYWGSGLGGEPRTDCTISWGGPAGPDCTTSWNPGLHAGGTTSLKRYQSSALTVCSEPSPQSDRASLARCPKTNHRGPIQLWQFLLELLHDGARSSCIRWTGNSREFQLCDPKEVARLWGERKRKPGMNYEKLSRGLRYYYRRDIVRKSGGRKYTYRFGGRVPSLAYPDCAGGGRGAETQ
# Summary of the method: as §1
# ELF3 = target: T5, ELF3 (Homo sapiens, UniProt P78545 1-371); conditions: protein: recombinant; tags: N-terminal GST; dsDNA, one strand shown
# T5 sequence: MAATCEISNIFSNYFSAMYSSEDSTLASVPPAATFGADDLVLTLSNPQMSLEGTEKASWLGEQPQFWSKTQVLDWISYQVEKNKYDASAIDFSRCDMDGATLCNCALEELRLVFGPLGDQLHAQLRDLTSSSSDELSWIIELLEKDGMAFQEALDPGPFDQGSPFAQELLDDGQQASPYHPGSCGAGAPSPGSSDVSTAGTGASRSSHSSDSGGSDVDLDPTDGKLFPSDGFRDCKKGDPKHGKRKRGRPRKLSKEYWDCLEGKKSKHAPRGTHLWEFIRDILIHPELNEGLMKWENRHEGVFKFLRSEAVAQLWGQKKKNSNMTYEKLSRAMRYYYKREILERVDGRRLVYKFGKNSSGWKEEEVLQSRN
# Summary of the method: as §1
# CRX = CRX (Homo sapiens, UniProt O43186 1-299); conditions: protein: recombinant; tags: N-terminal GST; dsDNA, one strand shown
# Summary of the method: as §1
# ETV1 = ETV1 (Homo sapiens, UniProt P50549 1-477); conditions: protein: recombinant; tags: N-terminal GST; dsDNA, one strand shown
# Summary of the method: as §1
# ERF = target: T6, ERF (Homo sapiens, UniProt P50548 1-548); conditions: protein: recombinant; tags: N-terminal GST; dsDNA, one strand shown
# T6 sequence: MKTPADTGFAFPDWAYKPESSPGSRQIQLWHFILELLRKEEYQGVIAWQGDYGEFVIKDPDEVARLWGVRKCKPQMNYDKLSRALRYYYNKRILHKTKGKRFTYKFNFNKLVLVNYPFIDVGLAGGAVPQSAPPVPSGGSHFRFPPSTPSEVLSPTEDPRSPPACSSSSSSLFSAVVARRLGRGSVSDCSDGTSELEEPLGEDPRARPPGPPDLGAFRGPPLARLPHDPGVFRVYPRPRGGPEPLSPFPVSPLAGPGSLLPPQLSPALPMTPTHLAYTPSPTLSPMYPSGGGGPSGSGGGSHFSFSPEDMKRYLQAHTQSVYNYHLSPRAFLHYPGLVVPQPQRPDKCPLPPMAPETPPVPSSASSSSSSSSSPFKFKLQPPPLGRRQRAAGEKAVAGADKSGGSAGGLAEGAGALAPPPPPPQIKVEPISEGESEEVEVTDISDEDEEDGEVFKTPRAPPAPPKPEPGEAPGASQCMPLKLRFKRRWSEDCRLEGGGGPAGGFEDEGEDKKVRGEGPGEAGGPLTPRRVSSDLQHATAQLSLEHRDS
# Summary of the method: as §1
# ETV3L = target: T7, ETV3L (Homo sapiens, UniProt Q6ZN32 1-361); conditions: protein: recombinant; tags: N-terminal GST; dsDNA, one strand shown
# T7 sequence: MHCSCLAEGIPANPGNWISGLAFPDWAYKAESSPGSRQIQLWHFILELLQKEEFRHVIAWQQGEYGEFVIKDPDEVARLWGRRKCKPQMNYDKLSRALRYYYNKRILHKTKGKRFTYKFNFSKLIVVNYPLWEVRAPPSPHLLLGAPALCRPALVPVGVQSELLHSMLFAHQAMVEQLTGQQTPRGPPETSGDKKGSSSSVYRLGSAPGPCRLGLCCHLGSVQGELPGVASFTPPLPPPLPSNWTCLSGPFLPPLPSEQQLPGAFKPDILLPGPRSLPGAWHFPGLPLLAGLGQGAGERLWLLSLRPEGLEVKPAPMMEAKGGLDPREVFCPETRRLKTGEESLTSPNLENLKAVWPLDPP
# Summary of the method: as §1
# ETS2 = target: T8, ETS2 (Homo sapiens, UniProt P15036 1-469); conditions: protein: recombinant; tags: N-terminal GST; dsDNA, one strand shown
# T8 sequence: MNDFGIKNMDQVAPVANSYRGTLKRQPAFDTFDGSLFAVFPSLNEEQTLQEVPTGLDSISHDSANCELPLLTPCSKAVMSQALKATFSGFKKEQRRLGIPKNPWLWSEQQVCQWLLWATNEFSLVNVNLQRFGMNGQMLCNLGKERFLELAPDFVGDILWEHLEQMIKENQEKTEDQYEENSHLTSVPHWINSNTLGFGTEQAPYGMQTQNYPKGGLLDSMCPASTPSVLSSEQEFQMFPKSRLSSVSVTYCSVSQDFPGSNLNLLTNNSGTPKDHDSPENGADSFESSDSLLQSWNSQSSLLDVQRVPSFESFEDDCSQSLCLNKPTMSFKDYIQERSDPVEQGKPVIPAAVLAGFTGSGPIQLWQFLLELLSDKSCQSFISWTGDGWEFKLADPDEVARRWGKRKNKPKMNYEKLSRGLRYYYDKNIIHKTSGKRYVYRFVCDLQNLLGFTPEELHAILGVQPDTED
# Summary of the method: as §1
# SPDEF = target: T9, SPDEF (Homo sapiens, UniProt O95238 1-335); conditions: protein: recombinant; tags: N-terminal GST; dsDNA, one strand shown
# T9 sequence: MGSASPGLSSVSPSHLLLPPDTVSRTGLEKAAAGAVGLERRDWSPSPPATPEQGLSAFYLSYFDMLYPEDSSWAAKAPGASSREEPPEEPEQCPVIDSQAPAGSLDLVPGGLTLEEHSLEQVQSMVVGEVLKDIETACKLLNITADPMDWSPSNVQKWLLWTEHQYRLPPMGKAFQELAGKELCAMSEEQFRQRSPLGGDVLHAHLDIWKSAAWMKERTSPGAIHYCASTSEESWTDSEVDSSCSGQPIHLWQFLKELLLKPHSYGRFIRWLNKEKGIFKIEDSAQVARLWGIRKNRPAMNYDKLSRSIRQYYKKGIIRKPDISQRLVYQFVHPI
# Summary of the method: as §1
# ETV7 = target: T10, ETV7 (Homo sapiens, UniProt Q9Y603 1-341); conditions: protein: recombinant; tags: N-terminal GST; dsDNA, one strand shown
# T10 sequence: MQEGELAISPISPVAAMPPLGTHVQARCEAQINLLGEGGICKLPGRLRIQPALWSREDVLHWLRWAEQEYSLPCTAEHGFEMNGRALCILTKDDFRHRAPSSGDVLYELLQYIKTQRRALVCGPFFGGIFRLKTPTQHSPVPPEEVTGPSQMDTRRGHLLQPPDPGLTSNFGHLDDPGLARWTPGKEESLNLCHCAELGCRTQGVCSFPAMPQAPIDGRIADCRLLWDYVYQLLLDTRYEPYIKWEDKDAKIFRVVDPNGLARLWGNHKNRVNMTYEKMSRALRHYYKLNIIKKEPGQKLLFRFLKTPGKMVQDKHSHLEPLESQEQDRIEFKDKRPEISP
# Summary of the method: as §1
# ELF5 = target: T11, ELF5 (Homo sapiens, UniProt Q9UKW6-2 1-255); conditions: protein: recombinant; tags: N-terminal GST; dsDNA, one strand shown
# T11 sequence: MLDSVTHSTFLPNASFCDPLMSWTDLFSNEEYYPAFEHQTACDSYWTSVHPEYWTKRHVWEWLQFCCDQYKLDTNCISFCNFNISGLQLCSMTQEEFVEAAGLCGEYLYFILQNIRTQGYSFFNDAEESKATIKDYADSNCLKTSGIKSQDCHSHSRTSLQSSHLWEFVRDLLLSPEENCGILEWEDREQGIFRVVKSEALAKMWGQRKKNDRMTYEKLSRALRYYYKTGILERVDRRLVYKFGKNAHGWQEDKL
# Summary of the method: as §1
# ETV3 = target: T12, ETV3 (Homo sapiens, UniProt P41162-2 1-143); conditions: protein: recombinant; tags: N-terminal GST; dsDNA, one strand shown
# T12 sequence: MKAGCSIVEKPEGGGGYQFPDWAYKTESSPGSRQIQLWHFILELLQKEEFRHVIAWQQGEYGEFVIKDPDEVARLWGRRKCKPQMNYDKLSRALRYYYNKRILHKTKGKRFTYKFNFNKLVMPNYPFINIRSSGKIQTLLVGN
# Summary of the method: as §1
# ETV6 = ETV6 (Homo sapiens, UniProt P41212 1-452); conditions: protein: recombinant; tags: N-terminal GST; dsDNA, one strand shown
# Summary of the method: as §1
# Sequence of ETV5 (P41161 whole entry): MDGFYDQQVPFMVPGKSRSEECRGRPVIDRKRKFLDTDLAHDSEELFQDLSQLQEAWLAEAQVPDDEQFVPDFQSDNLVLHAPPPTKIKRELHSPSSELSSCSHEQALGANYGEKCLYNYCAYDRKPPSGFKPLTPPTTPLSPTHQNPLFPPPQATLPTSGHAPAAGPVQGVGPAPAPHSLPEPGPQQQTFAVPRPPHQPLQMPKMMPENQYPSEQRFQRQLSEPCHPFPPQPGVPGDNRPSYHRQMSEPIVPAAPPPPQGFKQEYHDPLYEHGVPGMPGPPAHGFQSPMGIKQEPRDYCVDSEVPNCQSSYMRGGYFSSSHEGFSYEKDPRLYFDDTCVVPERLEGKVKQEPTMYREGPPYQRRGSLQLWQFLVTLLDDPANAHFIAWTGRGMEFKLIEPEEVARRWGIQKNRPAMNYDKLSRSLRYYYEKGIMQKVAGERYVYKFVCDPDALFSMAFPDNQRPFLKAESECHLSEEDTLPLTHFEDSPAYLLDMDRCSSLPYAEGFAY
# Sequence of CRX (O43186 whole entry): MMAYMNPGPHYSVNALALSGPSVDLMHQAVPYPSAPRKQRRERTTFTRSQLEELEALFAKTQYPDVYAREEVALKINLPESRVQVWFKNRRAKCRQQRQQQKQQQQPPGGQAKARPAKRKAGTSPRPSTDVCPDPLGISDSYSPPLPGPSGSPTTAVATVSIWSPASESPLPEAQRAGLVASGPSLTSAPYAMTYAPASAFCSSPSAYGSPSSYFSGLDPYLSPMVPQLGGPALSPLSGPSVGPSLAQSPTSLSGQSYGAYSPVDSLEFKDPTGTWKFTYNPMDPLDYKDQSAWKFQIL
# Sequence of ETV1 (P50549 whole entry): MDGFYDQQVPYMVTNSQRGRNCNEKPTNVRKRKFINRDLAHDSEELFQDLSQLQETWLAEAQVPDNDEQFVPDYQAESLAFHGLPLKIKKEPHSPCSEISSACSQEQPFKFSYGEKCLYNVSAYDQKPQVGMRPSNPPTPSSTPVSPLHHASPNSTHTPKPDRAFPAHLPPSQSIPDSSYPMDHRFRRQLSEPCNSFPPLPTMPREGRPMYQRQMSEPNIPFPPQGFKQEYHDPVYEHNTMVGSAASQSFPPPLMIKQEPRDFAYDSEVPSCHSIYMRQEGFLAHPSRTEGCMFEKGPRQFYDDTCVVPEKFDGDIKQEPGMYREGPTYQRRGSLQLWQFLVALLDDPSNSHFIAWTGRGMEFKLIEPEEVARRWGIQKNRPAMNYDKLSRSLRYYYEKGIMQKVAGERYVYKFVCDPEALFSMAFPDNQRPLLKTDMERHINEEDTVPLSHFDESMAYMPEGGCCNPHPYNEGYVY
# Sequence of ETV6 (P41212 whole entry): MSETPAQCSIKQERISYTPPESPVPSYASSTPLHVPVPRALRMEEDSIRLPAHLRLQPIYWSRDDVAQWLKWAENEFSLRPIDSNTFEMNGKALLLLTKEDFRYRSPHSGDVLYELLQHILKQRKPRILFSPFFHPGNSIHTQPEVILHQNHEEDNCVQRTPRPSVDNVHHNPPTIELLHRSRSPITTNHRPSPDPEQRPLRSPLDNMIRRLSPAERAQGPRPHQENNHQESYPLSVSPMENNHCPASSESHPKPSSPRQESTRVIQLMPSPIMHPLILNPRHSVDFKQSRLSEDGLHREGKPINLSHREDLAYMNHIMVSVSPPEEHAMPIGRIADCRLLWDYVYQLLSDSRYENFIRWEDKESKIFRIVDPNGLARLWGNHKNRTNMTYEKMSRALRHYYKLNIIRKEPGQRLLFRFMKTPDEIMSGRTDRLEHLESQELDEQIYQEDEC
# Sequence of HSF1 (Q00613 whole entry): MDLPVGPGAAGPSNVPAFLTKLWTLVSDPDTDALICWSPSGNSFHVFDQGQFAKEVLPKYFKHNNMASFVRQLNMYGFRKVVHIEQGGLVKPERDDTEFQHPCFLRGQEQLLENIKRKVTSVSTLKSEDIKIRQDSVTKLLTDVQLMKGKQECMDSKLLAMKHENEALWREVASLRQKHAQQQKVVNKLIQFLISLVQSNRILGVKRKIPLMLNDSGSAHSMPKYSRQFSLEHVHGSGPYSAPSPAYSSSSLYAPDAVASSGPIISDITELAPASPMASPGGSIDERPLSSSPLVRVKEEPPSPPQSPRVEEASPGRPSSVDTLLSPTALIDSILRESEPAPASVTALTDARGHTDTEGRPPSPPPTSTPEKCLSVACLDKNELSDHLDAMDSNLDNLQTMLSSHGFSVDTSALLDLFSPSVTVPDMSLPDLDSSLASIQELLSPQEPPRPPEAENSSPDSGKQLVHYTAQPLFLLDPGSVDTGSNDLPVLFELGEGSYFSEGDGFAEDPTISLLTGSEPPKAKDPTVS
# Sequence of ELF4 (Q99607 whole entry): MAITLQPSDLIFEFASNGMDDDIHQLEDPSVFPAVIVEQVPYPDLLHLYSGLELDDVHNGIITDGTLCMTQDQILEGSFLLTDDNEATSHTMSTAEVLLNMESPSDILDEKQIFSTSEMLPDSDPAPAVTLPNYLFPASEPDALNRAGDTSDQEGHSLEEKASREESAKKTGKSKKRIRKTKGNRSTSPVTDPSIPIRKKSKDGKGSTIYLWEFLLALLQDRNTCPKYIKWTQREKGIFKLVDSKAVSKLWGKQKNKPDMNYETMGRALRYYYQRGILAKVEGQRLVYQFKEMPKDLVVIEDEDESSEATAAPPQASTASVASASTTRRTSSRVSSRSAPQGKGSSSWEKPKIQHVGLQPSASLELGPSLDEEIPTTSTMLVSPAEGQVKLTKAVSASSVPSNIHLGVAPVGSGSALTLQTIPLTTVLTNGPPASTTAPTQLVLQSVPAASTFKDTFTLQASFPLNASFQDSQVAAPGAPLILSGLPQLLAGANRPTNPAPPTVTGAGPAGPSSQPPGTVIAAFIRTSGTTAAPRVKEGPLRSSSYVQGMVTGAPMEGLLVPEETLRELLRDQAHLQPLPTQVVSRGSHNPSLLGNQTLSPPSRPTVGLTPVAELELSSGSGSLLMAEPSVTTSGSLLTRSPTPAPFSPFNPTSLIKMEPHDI
sequence,measurement,setting,value
TTTTTG,binding signal,FEV,"1.33 fold enrichment (6-mer frequency, TF over GST control)"
same,binding signal,ETV5,"1.42 fold enrichment (6-mer frequency, TF over GST control)"
same,binding signal,HSF1,"1.24 fold enrichment (6-mer frequency, TF over GST control)"
same,binding signal,SPIC,"1.39 fold enrichment (6-mer frequency, TF over GST control)"
same,binding signal,ELF4,"1.45 fold enrichment (6-mer frequency, TF over GST control)"
same,binding signal,ELK4,"1.5 fold enrichment (6-mer frequency, TF over GST control)"
same,binding signal,ETV2,"1.51 fold enrichment (6-mer frequency, TF over GST control)"
same,binding signal,ELF3,"1.44 fold enrichment (6-mer frequency, TF over GST control)"
same,binding signal,CRX,"1.31 fold enrichment (6-mer frequency, TF over GST control)"
same,binding signal,ETV1,"1.48 fold enrichment (6-mer frequency, TF over GST control)"
same,binding signal,ERF,"1.35 fold enrichment (6-mer frequency, TF over GST control)"
same,binding signal,ETV3L,"1.38 fold enrichment (6-mer frequency, TF over GST control)"
same,binding signal,ETS2,"1.27 fold enrichment (6-mer frequency, TF over GST control)"
same,binding signal,SPDEF,"1.28 fold enrichment (6-mer frequency, TF over GST control)"
same,binding signal,ETV7,"1.25 fold enrichment (6-mer frequency, TF over GST control)"
same,binding signal,ELF5,"1.27 fold enrichment (6-mer frequency, TF over GST control)"
same,binding signal,ETV3,"1.29 fold enrichment (6-mer frequency, TF over GST control)"
same,binding signal,ETV6,"1.23 fold enrichment (6-mer frequency, TF over GST control)"
